Measurements taken from PubChem BioAssay (NCATS).
Inconclusive results are not listed. The source made the active and inactive calls. Unless noted, the call rests on the fitted dose curve; in most records, active means well fitted cell-killing curve with a large enough effect; inconclusive means small, poorly fitted or top-dose-only effect, or effect the other way; inactive means no such curve, though single readings can be large or run the other way.

What was measured:
[1] = Quantitative High-Throughput drug screen in 47 multiple myeloma cell lines against the NCATS MIPE library collection: KMS34_JCRB cell viability assay (AID 1918985); further: nearly all actives have a fitted effect of over 40% in size
Outline: (§1)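 MIPE 4.0 approved/investigational drugs; 500 cells/well; 48 h 37 °C humidified 5% CO2; CTG luminescence readout; DMSO = 100%, media = 0% viability.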

[2] = Quantitative High-Throughput drug screen in 47 multiple myeloma cell lines against the NCATS MIPE library collection: OCIMY7_PLB cell viability assay (AID 1918987); further: nearly all actives have a fitted effect of over 65% in size
Outline: as §1

[3] = Quantitative High-Throughput drug screen in 47 multiple myeloma cell lines against the NCATS MIPE library collection: OCIMY5_PLB cell viability assay (AID 1918988); further: nearly all actives have a fitted effect of over 65% in size
Outline: as §1

[4] = Quantitative High-Throughput drug screen in 47 multiple myeloma cell lines against the NCATS MIPE library collection: OPM1_PLB cell viability assay (AID 1918989); further: nearly all actives have a fitted effect of over 40% in size
Outline: as §1

[5] = Quantitative High-Throughput drug screen in 47 multiple myeloma cell lines against the NCATS MIPE library collection: SKMM1_PLB cell viability assay (AID 1919863); details: SKMM1 myeloma viability, CellTiter-Glo ATP, 48 h; viability: stronger effect = lower value; further: nearly all actives have a fitted effect of over 35% in size
Outline: as §1

[6] = Quantitative High-Throughput drug screen in 47 multiple myeloma cell lines against the NCATS MIPE library collection: U266_ATCC cell viability assay (AID 1919864); further: nearly all actives have a fitted effect of over 35% in size
Outline: as §1

[7] = Quantitative High-Throughput drug screen in 47 multiple myeloma cell lines against the NCATS MIPE library collection: XG6_PLB cell viability assay (AID 1919865); further: nearly all actives have a fitted effect of over 40% in size
Outline: as §1

[8] = Quantitative High-Throughput drug screen in 47 multiple myeloma cell lines against the NCATS MIPE library collection: XG1_PLB cell viability assay (AID 1919866); further: nearly all actives have a fitted effect of over 35% in size
Outline: as §1

[9] = Quantitative High-Throughput drug screen in 47 multiple myeloma cell lines against the NCATS MIPE library collection: VP6_DJ cell viability assay (AID 1919867); further: nearly all actives have a fitted effect of over 40% in size
Outline: as §1

[10] = Quantitative High-Throughput drug screen in 47 multiple myeloma cell lines against the NCATS MIPE library collection: UTMC2_PLB cell viability assay (AID 1919868); details: CellTiter-Glo ATP luminescence, 48 h; viability (% of DMSO control): at 45.8 µM (top of the series) unless noted; further: nearly all actives have a fitted effect of over 55% in size
Outline: as §1

[11] = Quantitative High-Throughput drug screen in 47 multiple myeloma cell lines against the NCATS MIPE library collection: PE2_PLB cell viability assay (AID 1919869); further: nearly all actives have a fitted effect of over 35% in size
Outline: as §1

[12] = Quantitative High-Throughput drug screen in 47 multiple myeloma cell lines against the NCATS MIPE library collection: RPMI8226_ATCC cell viability assay (AID 1919871); further: nearly all actives have a fitted effect of over 30% in size
Outline: as §1

[13] = Quantitative High-Throughput drug screen in 47 multiple myeloma cell lines against the NCATS MIPE library collection: OPM2_DSMZ cell viability assay (AID 1919872); further: nearly all actives have a fitted effect of over 30% in size
Outline: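 We plated 500 myeloma cells per well, pinned in MIPE 4.0 compounds, and incubated for 48 hours at 37C. ATP was then quantified with CellTiter-Glo, with DMSO and media-only wells defining 100% and 0%.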

[14] = Quantitative High-Throughput drug screen in 47 multiple myeloma cell lines against the NCATS MIPE library collection: KMS11_JCRBsus cell viability assay (AID 1919873); further: nearly all actives have a fitted effect of over 50% in size
Outline: as §1

[15] = Quantitative High-Throughput drug screen in 47 multiple myeloma cell lines against the NCATS MIPE library collection: KMS28BM_JCRB cell viability assay (AID 1919874); further: nearly all actives have a fitted effect of over 35% in size
Outline: as §1

[16] = qHTS drug screen for cell cycle checkpoint inhibitors in PARPi-resistant BRCA-mutant ovarian cancer cell lines. (AID 1963452; calls by dose curve); details: PEO1/OlaR viability, CellTiter-Glo luminescence, 96 h; for Z-AUC: stronger effect = lower value
Outline: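 PEO1, PEO4 and PEO1/OlaR ovarian cancer cells, 600 per well, exposed 96 h at 37C to a dilution series. Viability read by CellTiter-Glo luminescence, normalized to DMSO and empty wells; activity summarized as Z-AUC.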

[17] = Quantitative High-Throughput drug screen in 47 multiple myeloma cell lines against the NCATS MIPE library collection: PCM6_Riken cell viability assay (AID 1919870); further: nearly all actives have a fitted effect of over 30% in size
Outline: as §1

[18] = qHTS for identification of novel therapeutic agents for treatment of microphthalmiaassociated transcription factor (MiT) renal cell carcinoma (RCC) (AID 1963991; calls by dose curve;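 on z-score: curves scaled with 100% = DMSO viability and 0% = empty wells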); details: CellTiter-Glo, 48 h; for Potency: active = Z-AUC below -0.8 in all three lines; for z-score: stronger effect = lower value
Outline: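 UOK109/UOK124/UOK145 (TFE3 fusions, three partners); 500 cells/well; MIPE v4.0, 1912 cpds, 11 conc.; 48 h, 37 C; CellTiter-Glo, 15 min RT; lum. Norm.: DMSO 100%, empty 0%.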

[19] = measured here: PEO1 parental Z-AUC
[20] = TFE3-RCC UOK109 viability, measured here: UOK109 Z-AUC
[21] = TFE3-RCC viability, measured here: UOK124 Z-AUC
[22] = TFE3-RCC viability, measured here: UOK145 Z-AUC
Potency means the concentration at half of the fitted maximal effect.

O=C(Nc1ncc(-c2cc(C(F)F)nn2-c2c(Cl)cccc2Cl)s1)C1CC1
-1.49: Z-AUC [16, 19]
-1.31: Z-AUC ([16]; measured here: PEO4 Z-AUC)
inactive: Z-AUC [16] -1.34
active: Potency [1] 264 nM | Potency [2] 166 nM | Potency [3] 296 nM | Potency [4] 418 nM | Potency [5] 332 nM | Potency [6] 2960 nM | Potency [7] 187 nM | Potency [8] 105 nM | Potency [9] 418 nM | Potency [10] 526 nM | Potency [11] 590 nM | Potency [12] 1660 nM | Potency [13] 1050 nM | Potency [14] 187 nM | Potency [15] 296 nM

O=C(CCCCCCC(=O)Nc1ccc([C@H]2O[C@@H](CSc3nc(-c4ccccc4)c(-c4ccccc4)o3)C[C@@H](c3ccc(CO)cc3)O2)cc1)NO
0.641: Z-AUC ([16]; measured here: PEO4 Z-AUC)
inactive: Z-AUC [16] 0.612
active: Potency [1] 6620 nM | Potency [2] 8330 nM | Potency [3] 11800 nM | Potency [4] 8330 nM | Potency [5] 23500 nM | Potency [6] 13200 nM | Potency [7] 14800 nM | Potency [8] 10500 nM | Potency [9] 7430 nM | Potency [10] 8330 nM | Potency [11] 14800 nM | Potency [17] 13200 nM | Potency [12] 18700 nM | Potency [14] 11800 nM | Potency [15] 13200 nM
1.26: Z-AUC [16, 19]

CC(C)c1cc(C(=O)N2Cc3ccc(CN4CCN(C)CC4)cc3C2)c(O)cc1O
-0.777: Z-AUC [16, 19]
-0.85: z-score [18, 22]
inactive: Z-AUC [16] -1.06
-0.898: z-score [18, 21]
-0.0282: Z-AUC ([16]; measured here: PEO4 Z-AUC)
-0.923: z-score [18, 20]
active: Potency [1] 235 nM | Potency [2] 26.4 nM | Potency [3] 105 nM | Potency [4] 118 nM | Potency [5] 418 nM | Potency [6] 209 nM | Potency [7] 296 nM | Potency [8] 148 nM | Potency [10] 372 nM | Potency [11] 296 nM | Potency [17] 935 nM | Potency [12] 264 nM | Potency [13] 332 nM | Potency [14] 105 nM | Potency [15] 235 nM | Potency ([18]; TFE3-RCC UOK109 viability) 418 nM

Cc1cc(Nc2nc(N[C@@H](C)c3ccc(F)cc3)c(C#N)cc2F)n[nH]1
-0.395: Z-AUC [16, 19]
-0.871: Z-AUC ([16]; measured here: PEO4 Z-AUC)
active: Potency [1] 833 nM | Potency [2] 418 nM | Potency [3] 4180 nM | Potency [4] 1320 nM | Potency [5] 1050 nM | Potency [6] 16600 nM | Potency [7] 1050 nM | Potency [8] 235 nM | Potency [9] 4690 nM | Potency [10] 935 nM | Potency [11] 935 nM | Potency [17] 16600 nM | Potency [12] 11800 nM | Potency [13] 4690 nM | Potency [14] 469 nM
inactive: Z-AUC [16] 0.0536

CC[C@@]1(O)C(=O)OCc2c1cc1n(c2=O)Cc2cc3cc(O)ccc3nc2-1
-0.967: z-score [18, 20]
-2.02: z-score [18, 22]
-3.38: Z-AUC [16, 19]
active: Potency [1] 1180 nM | Potency [2] 10.5 nM | Potency [3] 1660 nM | Potency [4] 2960 nM | Potency [5] 1320 nM | Potency [6] 2960 nM | Potency [7] 13.2 nM | Potency [8] 66.2 nM | Potency [9] 418 nM | Potency [10] 37.2 nM | Potency [11] 264 nM | Potency [17] 743 nM | Potency [12] 8330 nM | Potency [13] 3320 nM | Potency [14] 1180 nM | Potency [15] 209 nM | Potency [16] 38.9 nM | Potency ([18]; TFE3-RCC UOK109 viability) 1480 nM
-2.58: Z-AUC ([16]; measured here: PEO4 Z-AUC)
-1.78: z-score [18, 21]

C=CC(=O)Nc1cc2c(Nc3ccc(F)c(Cl)c3)ncnc2cc1OCCCN1CCOCC1
-0.823: Z-AUC [16, 19]
active: Potency [1] 14800 nM | Potency [2] 296 nM | Potency [3] 5900 nM | Potency [4] 2960 nM | Potency [5] 16600 nM | Potency [6] 18700 nM | Potency [7] 1660 nM | Potency [8] 2640 nM | Potency [9] 1180 nM | Potency [10] 4690 nM | Potency [11] 1870 nM | Potency [17] 1480 nM | Potency [12] 20900 nM | Potency [13] 20900 nM | Potency [14] 9350 nM | Potency [15] 5260 nM
inactive: Z-AUC [16] -0.343
-1.15: Z-AUC ([16]; measured here: PEO4 Z-AUC)

Cc1cc(Nc2cc(N3CCN(C)CC3)nc(C=Cc3ccccc3)n2)n[nH]1
active: Potency [1] 5400 nM | Potency [2] 605 nM | Potency [3] 4810 nM | Potency [4] 3820 nM | Potency [5] 42900 nM | Potency [6] 38200 nM | Potency [7] 9590 nM | Potency [8] 4810 nM | Potency [9] 15200 nM | Potency [10] 1910 nM | Potency [11] 13600 nM | Potency [17] 30300 nM | Potency [12] 13600 nM | Potency [13] 8550 nM | Potency [14] 1210 nM | Potency [15] 13600 nM

Cc1nc(Nc2n[nH]c3c2CN(C(=O)N[C@H](CN(C)C)c2ccccc2)C3(C)C)c2sccc2n1
active: Potency [1] 469 nM | Potency [2] 209 nM | Potency [3] 662 nM | Potency [4] 469 nM | Potency [5] 743 nM | Potency [6] 526 nM | Potency [7] 372 nM | Potency [8] 296 nM | Potency [9] 372 nM | Potency [11] 833 nM | Potency [17] 1870 nM | Potency [12] 1320 nM | Potency [13] 3720 nM | Potency [14] 37.2 nM | Potency [15] 37.2 nM
-0.524: Z-AUC [16, 19]
inactive: Z-AUC [16] -0.766
-1.06: Z-AUC ([16]; measured here: PEO4 Z-AUC)

CC(C)(O)c1cc2nc(-c3cnc(N)nc3)nc(N3CCOCC3)c2s1
inactive: Z-AUC [16] -1.37
-2.51: z-score [18, 22]
-1.8: Z-AUC ([16]; measured here: PEO4 Z-AUC)
-0.824: z-score [18, 21]
-2.49: z-score [18, 20]
-1.91: Z-AUC [16, 19]
active: Potency [1] 37.2 nM | Potency [2] 372 nM | Potency [3] 105 nM | Potency [4] 166 nM | Potency [5] 235 nM | Potency [6] 105 nM | Potency [7] 264 nM | Potency [8] 118 nM | Potency [9] 83.3 nM | Potency [11] 105 nM | Potency [17] 743 nM | Potency [12] 46.9 nM | Potency [13] 187 nM | Potency [14] 18.7 nM | Potency [15] 66.2 nM | Potency ([18]; TFE3-RCC UOK109 viability) 33.2 nM
